Measurements reported in PubChem BioAssay AID1159580 (chemical genetic matrix, 2015).
The whole screen tested about 5,500 compounds, of which about 2,000 (36%) were called active. About 18% were inconclusive and are not listed. Cut-off read from the data, not from the text of the source: active = normalized growth mostly below about 0.91 (no sharp cut-off); inconclusive = no clear call, values can overlap the other calls; inactive = mostly above about 0.92. Some of the results follow.

Test: chemical genetic growth profiling, strain panel (AID 1159580);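 note: tested at 20 µM; growth read once vehicle control cultures reached saturation at 30 °C; 1 = growth at the plate median or of vehicle wells; lower values mean less growth of the strain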
Conditions: S. cerevisiae deletion strains, growth OD

Measured: normalized growth

CC1(C)C(=O)CC[C@@]2(C)C1C[C@@H](O)[C@@]1(C)C3=CC(=O)O[C@@H](c4ccoc4)[C@]3(C)CCC21 (stereo partly drawn)
inactive: locus YAL021C, strain ccr4, hits give low values 1.02 | locus YAL026C, strain drs2, hits give low values 1.02 | locus YAL030W, strain snc1, hits give low values 1.02 | locus YBL061C, strain skt5, hits give low values 1.03 | locus YBR009C, strain hhf1, hits give low values 1.01 | locus YBR021W, strain FUR4, hits give low values 0.967 | locus YBR023C, strain chs3, hits give low values 1.02 | locus YBR171W, strain sec66, hits give low values 1.04 | locus YBR229C, strain ROT2, hits give low values 1.01 | locus YBR231C, strain swc5, hits give low values 1.01 | locus YBR279W, strain paf1, hits give low values 1.01 | locus YCL011C, strain gbp2, hits give low values 1.02 | locus YCL016C, strain dcc1, hits give low values 1.02 | locus YCL029C, strain bik1, hits give low values 0.999 | locus YCL069W, strain vba3, hits give low values 1.02 | locus YCR088W, strain abp1, hits give low values 1.02 | locus YDL005C, strain med2, hits give low values 1.05 | locus YDL035C, strain GPR1, hits give low values 1.01 | locus YDL040C, strain nat1, hits give low values 1.02 | locus YDL074C, strain BRE1, hits give low values 1.01 | locus YDL101C, strain DUN1, hits give low values 1.03 | locus YDL134C, strain PPH21, hits give low values 1.03 | locus YDL185W, strain tfp1, hits give low values 1.02 | locus YDL192W, strain arf1, hits give low values 0.987 | locus YDR001C, strain nth1, hits give low values 1.03 | locus YDR069C, strain doa4, hits give low values 1.01 | locus YDR101C, strain arx1, hits give low values 0.963 | locus YDR137W, strain rgp1, hits give low values 1.05 | locus YDR159W, strain sac3, hits give low values 1.05 | locus YDR162C, strain NBP2, hits give low values 1.01 | locus YDR195W, strain ref2 0.982 | locus YDR297W, strain sur2, hits give low values 1.02 | locus YDR318W, strain mcm21, hits give low values 1.01 | locus YDR334W, strain swr1, hits give low values 1.02 | locus YDR335W, strain msn5, hits give low values 1.01 | locus YDR388W, hits give low values 1 | locus YDR392W, strain spt3, hits give low values 1.03 | locus YDR502C, strain sam2, hits give low values 1.02 | locus YEL003W, strain gim4, hits give low values 1.02 | locus YEL037C, strain rad23, hits give low values 1.02 | locus YEL061C, strain CIN8 (second series), hits give low values 1.03 | locus YEL061C, strain CIN8, hits give low values 1 | locus YER015W, strain faa2, hits give low values 1.01 | locus YER016W, strain bim1, hits give low values 1.03 | locus YER110C, hits give low values 1 | locus YER111C, strain swi4, hits give low values 1.02 | locus YER155C, strain BEM2 (second series), hits give low values 1.03 | locus YER155C, strain BEM2, hits give low values 0.997 | locus YER167W, strain BCK2, hits give low values 0.989 | locus YFR010W, strain ubp6, hits give low values 1.01 | locus YGL078C, strain dbp3, hits give low values 1.03 | locus YGL086W, strain mad1, hits give low values 0.998 | locus YGL167C, strain pmr1, hits give low values 1.04 | locus YGL173C, strain kem1, hits give low values 1.03 | locus YGL227W, strain vid30, hits give low values 1.03 | locus YGL240W, strain doc1, hits give low values 1.02 | locus YGL248W, strain PDE1, hits give low values 1.03 | locus YGL253W, strain hxk2, hits give low values 1.01 | locus YGR135W, strain pre9, hits give low values 1.06 | locus YGR252W, strain gcn5, hits give low values 1 | locus YHR013C, strain ard1, hits give low values 1.03 | locus YHR027C, strain rpn1, hits give low values 1.02 | locus YHR079C, strain IRE1 (second series), hits give low values 0.998 | locus YHR094C, strain hxt1, hits give low values 0.991 | locus YHR129C, strain ARP1, hits give low values 1.01 | locus YHR142W, strain chs7, hits give low values 1.04 | locus YHR200W, strain rpn10, hits give low values 1 | locus YIL066C, strain RNR3, hits give low values 1 | locus YIL073C, strain SPO22, hits give low values 0.977 | locus YIL125W, strain kgd1, hits give low values 0.984 | locus YIR030C, strain dcg1, hits give low values 0.999 | locus YJL092W, strain hpr5, hits give low values 1.03 | locus YJL095W, strain BCK1 (second series), hits give low values 1.01 | locus YJL095W, strain BCK1, hits give low values 1.04 | locus YJL115W, strain asf1, hits give low values 1.04 | locus YJL129C, strain trk1, hits give low values 1.02 | locus YJL134W, strain LCB3, hits give low values 1 | locus YJL154C, strain vps35, hits give low values 1.02 | locus YJL164C, strain tpk1, hits give low values 1.02 | locus YJL166W, strain qcr8, hits give low values 1.02 | locus YJL168C, strain set2, hits give low values 1 | locus YJL187C, strain SWE1 (second series), hits give low values 1.04 | locus YJL187C, strain SWE1, hits give low values 1.02 | locus YKL009W, strain mrt4, hits give low values 1.02 | locus YKL068W, hits give low values 1 | locus YKL085W, strain MDH1 (second series), hits give low values 0.993 | locus YKL085W, strain MDH1, hits give low values 0.993 | locus YKL160W, strain elf1, hits give low values 1.02 | locus YKR001C, strain vps1, hits give low values 0.975 | locus YKR026C, strain gcn3, hits give low values 1.02 | locus YKR091W, strain srl3, hits give low values 1.03 | locus YLL001W, strain dnm1, hits give low values 1.03 | locus YLL026W, hits give low values 1.02 | locus YLL041C, strain sdh2, hits give low values 1 | locus YLR027C, strain aat2, hits give low values 1.02 | locus YLR039C, strain RIC1, hits give low values 1.05 | locus YLR058C, strain SHM2, hits give low values 1.01 | locus YLR102C, strain apc9, hits give low values 1.01 | locus YLR221C, strain rsa3, hits give low values 1.05 | locus YLR258W, strain gsy2, hits give low values 1.01 | locus YLR262C, strain YPT6 (second series), hits give low values 1.06 | locus YLR268W, strain sec22, hits give low values 0.976 | locus YLR320W, strain mms22, hits give low values 1.03 | locus YLR330W, strain CHS5, hits give low values 1 | locus YLR342W, strain FKS1, hits give low values 1.02 | locus YLR357W, strain rsc2, hits give low values 1.02 | locus YLR370C, strain arc18, hits give low values 1.02 | locus YLR371W, strain rom2, hits give low values 0.957 | locus YLR384C, strain iki3, hits give low values 1.03 | locus YLR418C, strain cdc73, hits give low values 1.05 | locus YML016C, strain PPZ1, hits give low values 1.01 | locus YML032C, strain rad52, hits give low values 0.987 | locus YML120C, strain ndi1, hits give low values 1.01 | locus YML124C, strain tub3, hits give low values 0.998 | locus YMR058W, strain fet3, hits give low values 1.01 | locus YMR078C, strain ctf18, hits give low values 1.01 | locus YMR125W, strain sto1, hits give low values 1.04 | locus YMR129W, hits give low values 1.03 | locus YMR205C, strain PFK2, hits give low values 1.05 | locus YMR223W, strain ubp8, hits give low values 1 | locus YMR231W, strain pep5, hits give low values 1.02 | locus YMR307W, strain GAS1, hits give low values 0.91 | locus YNL067W, strain RPL9B, hits give low values 1.04 | locus YNL071W, strain lat1, hits give low values 1.02 | locus YNL128W, strain TEP1, hits give low values 1.01 | locus YNL153C, strain GIM3, hits give low values 1.04 | locus YNL209W, strain ssb2, hits give low values 1.03 | locus YNL233W, strain BNI4, hits give low values 1.03 | locus YNL248C, strain rpa49, hits give low values 1.03 | locus YNL250W, strain rad50, hits give low values 1.03 | locus YNL271C, strain bni1, hits give low values 0.999 | locus YNL298W, strain CLA4, hits give low values 0.997 | locus YNL307C, strain MCK1, hits give low values 1.01 | locus YNL322C, strain KRE1 (second series), hits give low values 1.03 | locus YNR049C, strain mso1, hits give low values 1.02 | locus YNR052C, strain pop2, hits give low values 1.04 | locus YOL012C, strain htz1 0.777 | locus YOL147C, strain pex11, hits give low values 0.991 | locus YOR001W, strain rrp6, hits give low values 1.03 | locus YOR061W, strain CKA2, hits give low values 1.01 | locus YOR069W, strain VPS5, hits give low values 1.01 | locus YOR070C, strain gyp1, hits give low values 1.02 | locus YOR080W, strain dia2, hits give low values 1.02 | locus YOR083W, strain WHI5, hits give low values 1.02 | locus YOR106W, strain vam3, hits give low values 1.05 | locus YOR136W, strain idh2, hits give low values 1.01 | locus YOR144C, strain elg1, hits give low values 0.997 | locus YOR184W, strain ser1, hits give low values 0.967 | locus YOR265W, strain rbl2, hits give low values 1.03 | locus YOR270C, strain vph1, hits give low values 1.04 | locus YOR290C, strain snf2, hits give low values 1.03 | locus YOR316C, strain cot1, hits give low values 1.01 | locus YPL051W, strain arl3, hits give low values 1.03 | locus YPL055C, strain LGE1, hits give low values 1.01 | locus YPL078C, strain atp4, hits give low values 1 | locus YPL106C, strain sse1, hits give low values 1.02 | locus YPL240C, strain hsp82, hits give low values 1.01 | locus YPL241C, strain CIN2, hits give low values 0.996 | locus YPR119W, strain clb2, hits give low values 0.995 | locus YPR141C, strain kar3, hits give low values 0.99 | locus YPR163C, strain tif3, hits give low values 0.992 | locus YPR167C, strain met16, hits give low values 1.01 | strain wtn01, hits give low values 0.965
